Test systems include HCT-15 colon; HT29 colon; SNB-75 CNS; SNB-19 CNS; U251 CNS; PC-3 prostate; SK-MEL-5 melanoma; UACC-62 melanoma; LOX IMVI melanoma; SK-MEL-28 melanoma; EKVX NSCLC; SN12C renal; UO-31 renal; TK-10 renal; CAKI-1 renal; A498 renal; CCRF-CEM leukemia; MOLT-4 leukemia; ACHN renal.
Common to all, as to test: NCI-60 one-dose screen, 48 h (100 = growth as untreated, 0 = no growth, -100 = all killed)
Conditions in all cases: 10 µM unless noted

About 83,000 compounds went through this panel and 20% of them were active in at least one assay; those are over-represented in the sample as a whole.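 Values shown are percent growth following 48 h exposure of cells in 96-well plates to a single concentration of compound; below 10 was considered active.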 A number with no mark means an inactive call. Calls of active or inactive are those of the source.

As to `CCN1CCN(Cc2ccc(-c3cc4c(N[C@H](C)c5ccccc5)ncnc4[nH]3)cc2)CC1`, the growth with HCT-15 colon was 50.1%; in the test with HT29 colon, 4.82% (active); in the test on SNB-75 CNS, 75.1%; with SNB-19 CNS, 46.2%; with U251 CNS, 56.8%; with PC-3 prostate it was 41.3%. Besides, the growth in the test with SK-MEL-5 melanoma was 59.8%; in the test with UACC-62 melanoma it was 7.59% (active); in the test with LOX IMVI melanoma, 13.5%; with SK-MEL-28 melanoma, 16.7%; in the test with EKVX NSCLC, 41.8%; in the test with SN12C renal it was 25%. Also, the growth in the test on UO-31 renal is 13.5%; with TK-10 renal, 2.14% (active); with CAKI-1 renal it was 21.7%; in the test with A498 renal it was 25.4%; in the test with CCRF-CEM leukemia, 25.4%; with MOLT-4 leukemia it was 37.8%.

Consider `CNC(=O)c1cc(Oc2ccc(NC(=O)Nc3ccc(Cl)c(C(F)(F)F)c3)c(F)c2)ccn1`, for which the growth with HCT-15 colon is -18.1% (active); with HT29 colon, -35.2% (active); in the test with SNB-75 CNS, -68.8% (active); in the test with SNB-19 CNS, 3.52% (active); in the test with U251 CNS, -44.4% (active); in the test on PC-3 prostate, 3.89% (active). Besides, the growth was -95.9% (active) in the test with SK-MEL-5 melanoma; -41.9% (active) in the test on UACC-62 melanoma; -89% (active) in the test on LOX IMVI melanoma; -53.7% (active) in the test with SK-MEL-28 melanoma; -3.92% (active) in the test with EKVX NSCLC; -40.4% (active) in the test with SN12C renal. Moreover, the growth in the test on UO-31 renal is -43.1% (active); in the test on TK-10 renal, -3.33% (active); in the test with CAKI-1 renal, 1.01% (active); in the test on A498 renal, -61.7% (active); in the test with CCRF-CEM leukemia, 1.42% (active); in the test on MOLT-4 leukemia, -7.86% (active).

On to `Cc1oc2c(C(=O)N/N=C\c3ccc(O)cc3O)c[nH]c2c1C`, for which the growth was 9.44% (active) in the test with HCT-15 colon; 25.6% in the test on HT29 colon; 40.2% with SNB-75 CNS; 35.5% in the test with SNB-19 CNS; 20.2% in the test with U251 CNS; 43.4% in the test on PC-3 prostate. The growth with SK-MEL-5 melanoma is 23.6%; in the test on UACC-62 melanoma, 2.05% (active); in the test on LOX IMVI melanoma it was -7.96% (active); in the test with SK-MEL-28 melanoma, 32.1%; in the test with EKVX NSCLC, 26.6%; with SN12C renal, 44.5%. In addition, the growth in the test on UO-31 renal is -0.347% (active); in the test with TK-10 renal, 6.21% (active); with CAKI-1 renal, 1.53% (active); in the test with A498 renal, 44.6%; in the test with CCRF-CEM leukemia, 23.9%; in the test on MOLT-4 leukemia, 8.56% (active).

On to `COc1cc(OC)c(/C=C/S(=O)(=O)Cc2ccc(OC)c(NCC(=O)O)c2)c(OC)c1`, for which the growth in the test on HCT-15 colon was 11.8%; in the test with HT29 colon, 0.285% (active); in the test with SNB-75 CNS it was 18.2%; in the test with SNB-19 CNS it was 29.4%; in the test on U251 CNS, 11.4%; with PC-3 prostate, 21.9%. Further, the growth in the test with SK-MEL-5 melanoma was -12.1% (active); in the test with UACC-62 melanoma, 37.4%; in the test on LOX IMVI melanoma, 16%; in the test on SK-MEL-28 melanoma, 65.9%; with EKVX NSCLC it was 27.3%; with SN12C renal, 34%. Also, the growth with UO-31 renal was 36.3%; with TK-10 renal, 49.7%; in the test with CAKI-1 renal, 18.2%; with A498 renal, -4.03% (active); in the test on CCRF-CEM leukemia, 16.2%; in the test on MOLT-4 leukemia, 14.5%.

In the case of `Cc1ccc(-[n+]2c3cc(N)c(C)cc3nc3cc(C)c(Nc4ccccc4)cc32)cc1`, the growth is -69.8% (active) in the test with HCT-15 colon; -73.9% (active) in the test with HT29 colon; -68.5% (active) in the test with SNB-75 CNS; -82.3% (active) in the test on SNB-19 CNS; -75.1% (active) in the test with U251 CNS; -29.1% (active) in the test on PC-3 prostate. In addition, the growth in the test on SK-MEL-5 melanoma is -100% (active); in the test on UACC-62 melanoma it was -73.5% (active); with LOX IMVI melanoma it was -100% (active); in the test on SK-MEL-28 melanoma it was -69.6% (active); in the test with EKVX NSCLC it was -22.6% (active); in the test on SN12C renal, -70.6% (active). The growth in the test on TK-10 renal is -18.4% (active); in the test with ACHN renal, -92% (active); in the test on CAKI-1 renal, -42.2% (active); with A498 renal, -84.5% (active); in the test on CCRF-CEM leukemia, 1.93% (active); in the test on MOLT-4 leukemia, -2.02% (active).

Take `O=c1[nH]c([C@@H]2CCCN2)nc2c1oc1ccc(Cl)cc12`: the growth in the test on HCT-15 colon is 66.3%; in the test on HT29 colon, 43.9%; in the test with SNB-75 CNS, 7.8% (active); in the test on SNB-19 CNS, 74.8%; in the test with U251 CNS, 42.6%; in the test on PC-3 prostate, 58%. The growth with SK-MEL-5 melanoma is 51.2%; in the test with UACC-62 melanoma, 78.5%; with LOX IMVI melanoma, 39%; with SK-MEL-28 melanoma it was 78.8%; in the test with EKVX NSCLC, 61.4%; with SN12C renal, 81.3%. Further, the growth with UO-31 renal was 58.4%; with TK-10 renal, 52.3%; in the test on CAKI-1 renal it was 42.4%; in the test on A498 renal, 6.25% (active); with CCRF-CEM leukemia, 63.1%; in the test with MOLT-4 leukemia, 68.4%.

Consider `O=c1sn(-c2cccc3ccccc23)c(=O)n1Cc1ccccc1`, for which the growth was 104% in the test with HCT-15 colon; 100% in the test with HT29 colon; 105% in the test on SNB-75 CNS; 101% with SNB-19 CNS; 97.1% in the test with U251 CNS; 89.9% with PC-3 prostate. The growth in the test with SK-MEL-5 melanoma was 104%; in the test with UACC-62 melanoma, 92.6%; in the test on LOX IMVI melanoma, 99.9%; in the test on SK-MEL-28 melanoma it was 114%; in the test with EKVX NSCLC, 108%; in the test with SN12C renal it was 94.8%. The growth with UO-31 renal was 86.3%; in the test with TK-10 renal it was 95.5%; in the test on CAKI-1 renal it was 99%; in the test on A498 renal it was 102%; in the test on CCRF-CEM leukemia, 64.9%; in the test on MOLT-4 leukemia, 39.1%.

For the compound `c1cn2cc(-c3ccc4cn[nH]c4c3)nc(Nc3ccc(N4CCOCC4)cc3)c2n1`, the growth was 66.5% in the test with HCT-15 colon; 32.7% with HT29 colon; -3.9% (active) with SNB-75 CNS; 50.3% in the test with SNB-19 CNS; 41.5% in the test on U251 CNS; 43.3% with PC-3 prostate. Also, the growth in the test on SK-MEL-5 melanoma was 71.4%; in the test with UACC-62 melanoma, 53.3%; in the test on LOX IMVI melanoma, 56.4%; in the test on SK-MEL-28 melanoma, 63%; in the test with EKVX NSCLC, 83.9%; with SN12C renal, 41.3%. In addition, the growth with TK-10 renal is 76.1%; with ACHN renal, 39%; in the test on CAKI-1 renal, 39.4%; in the test on A498 renal, 68.7%; in the test with CCRF-CEM leukemia it was 66.9%.

For the origin of these results see PubChem BioAssay (NCI).
